From ChEMBL document CHEMBL3988442, “University of Dundee, Small-Polar-MMV Screening Library” (2021) come the findings set out here.

For some of these results: Measured potencies and affinities stand elsewhere.

Common to all, as to set-up: scale not given: direction of the effect not stated beside the values
For test [1], the target named is Protein translocase subunit SecA (Escherichia coli (strain K12)) (UniProt P10408). In words: Assay to Identify E. coli SecA ATPase Inhibitors. It is filed as functional. The settings on record: 30 µM.
Test [2] concerns the target T1, Ubiquitin-activating enzyme e1, putative (Leishmania donovani (strain BPK282A1)) (UniProt E9BSI1).
T1 sequence (whole entry): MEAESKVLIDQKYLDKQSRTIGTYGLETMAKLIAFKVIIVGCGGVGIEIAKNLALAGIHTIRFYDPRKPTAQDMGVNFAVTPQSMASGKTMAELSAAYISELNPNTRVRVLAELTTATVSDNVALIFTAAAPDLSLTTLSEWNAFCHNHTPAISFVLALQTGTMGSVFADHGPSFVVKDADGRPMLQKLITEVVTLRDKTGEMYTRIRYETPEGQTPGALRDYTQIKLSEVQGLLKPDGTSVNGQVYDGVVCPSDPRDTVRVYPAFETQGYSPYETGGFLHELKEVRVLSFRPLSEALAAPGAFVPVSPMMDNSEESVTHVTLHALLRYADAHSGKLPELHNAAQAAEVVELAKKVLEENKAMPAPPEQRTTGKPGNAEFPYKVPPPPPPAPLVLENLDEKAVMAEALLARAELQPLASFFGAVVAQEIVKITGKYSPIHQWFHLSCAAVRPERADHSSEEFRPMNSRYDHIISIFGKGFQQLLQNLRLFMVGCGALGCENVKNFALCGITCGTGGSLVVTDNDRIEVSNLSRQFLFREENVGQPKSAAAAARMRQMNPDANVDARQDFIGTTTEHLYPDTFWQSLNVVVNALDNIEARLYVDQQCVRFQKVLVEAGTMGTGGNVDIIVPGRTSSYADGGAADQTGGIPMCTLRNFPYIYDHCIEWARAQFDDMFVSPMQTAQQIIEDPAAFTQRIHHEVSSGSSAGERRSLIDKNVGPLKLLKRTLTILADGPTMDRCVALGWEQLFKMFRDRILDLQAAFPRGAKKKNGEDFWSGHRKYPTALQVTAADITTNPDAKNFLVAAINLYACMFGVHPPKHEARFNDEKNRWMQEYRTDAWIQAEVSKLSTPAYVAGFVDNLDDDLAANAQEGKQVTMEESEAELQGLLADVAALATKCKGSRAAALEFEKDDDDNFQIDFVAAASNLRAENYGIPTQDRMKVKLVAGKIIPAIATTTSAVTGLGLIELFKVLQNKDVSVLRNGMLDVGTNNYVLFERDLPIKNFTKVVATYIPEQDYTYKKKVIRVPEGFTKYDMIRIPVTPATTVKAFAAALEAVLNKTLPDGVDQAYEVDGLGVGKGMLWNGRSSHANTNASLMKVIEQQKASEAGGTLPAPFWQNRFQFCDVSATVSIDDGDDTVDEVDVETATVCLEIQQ
In words: Leishmania donovani Ubiquitin Activating Enzyme (LdE1). It is filed as functional. Particulars: 30 µM.

For test [3], the target named is AMP-activated protein kinase, AMPK (Homo sapiens) (UniProt P54646+O43741+P54619+Q9UGJ0+Q9Y478+Q13131+Q9UGI9). As to the kind of experiment: AMP-dependent Kinase enzyme assay. An in vitro enzyme assay that detects ADP turnover that is directly proportional to AMPK activity. This uses naive AMPK that is activated during the assay with MK-8722. In kind it is functional. The settings on record: 30 µM.

For test [4], the target named is Sialic acid-binding Ig-like lectin 9 (Homo sapiens) (UniProt Q9Y336). As to the kind of experiment: Hs-Siglec9 ALPHAscreen SOP 20170721. The settings on record: 10 µM. (In general: In Alpha technology, singlet oxygen from a donor bead excites a nearby acceptor bead.)
The test system of the next test is Trypanosoma cruzi. As to the kind of experiment: Trypanosoma cruzi phosphomannomutase and mannose-1-phosphate guanylyltransferase assay. In kind it is functional. The settings on record: 10 µM.
For test [5], the target named is T2, Arginase-2, mitochondrial (Homo sapiens) (UniProt P78540).
T2 sequence (whole entry): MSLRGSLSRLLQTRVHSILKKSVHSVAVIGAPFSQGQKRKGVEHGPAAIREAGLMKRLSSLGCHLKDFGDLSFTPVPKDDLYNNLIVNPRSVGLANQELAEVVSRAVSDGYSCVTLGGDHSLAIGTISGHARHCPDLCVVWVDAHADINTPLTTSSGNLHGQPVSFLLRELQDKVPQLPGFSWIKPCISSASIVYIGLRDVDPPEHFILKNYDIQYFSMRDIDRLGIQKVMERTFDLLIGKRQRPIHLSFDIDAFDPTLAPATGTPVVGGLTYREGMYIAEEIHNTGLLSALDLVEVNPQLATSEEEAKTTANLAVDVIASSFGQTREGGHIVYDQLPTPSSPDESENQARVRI
As to the kind of experiment: in vitro enzyme assay to detect the production of urea directly proportional to the activity of Arginase II. Further: in the data most compounds retested in dose-response had high values. In kind it is functional. Particulars: 33.3 µM.

Test [6] has as its target T3, Proteasome subunit beta (Trypanosoma cruzi) (UniProt O96673).
T3 sequence (whole entry): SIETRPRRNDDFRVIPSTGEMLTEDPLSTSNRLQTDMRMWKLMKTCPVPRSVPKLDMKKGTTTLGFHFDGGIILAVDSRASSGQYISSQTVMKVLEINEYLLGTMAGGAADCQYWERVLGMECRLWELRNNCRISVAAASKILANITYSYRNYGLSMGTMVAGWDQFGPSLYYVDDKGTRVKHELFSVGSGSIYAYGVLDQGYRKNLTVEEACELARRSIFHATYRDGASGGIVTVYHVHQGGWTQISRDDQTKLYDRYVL
As to the kind of experiment: Trypanosoma cruzi proteasome chymotrypsin-like activity (TcProtChymo) assay. Further: in the data most compounds retested in dose-response had high values. In kind it is functional. The settings on record: 9.37 µM.

The species entered for the next test is Homo sapiens. As to the kind of experiment: To identify inhibition of the IFN signalling (Jak-Stat) pathway via expression of an eGFP reporter gene under the control of an IFN-stimulated response element (ISRE) containing MxA promoter. In kind it is functional. Particulars: 30 µM.
For test [7], the target named is T4, Tyrosyl-tRNA synthetase, putative (Trypanosoma cruzi (strain CL Brener)) (UniProt Q4DSP6).
T4 sequence (whole entry): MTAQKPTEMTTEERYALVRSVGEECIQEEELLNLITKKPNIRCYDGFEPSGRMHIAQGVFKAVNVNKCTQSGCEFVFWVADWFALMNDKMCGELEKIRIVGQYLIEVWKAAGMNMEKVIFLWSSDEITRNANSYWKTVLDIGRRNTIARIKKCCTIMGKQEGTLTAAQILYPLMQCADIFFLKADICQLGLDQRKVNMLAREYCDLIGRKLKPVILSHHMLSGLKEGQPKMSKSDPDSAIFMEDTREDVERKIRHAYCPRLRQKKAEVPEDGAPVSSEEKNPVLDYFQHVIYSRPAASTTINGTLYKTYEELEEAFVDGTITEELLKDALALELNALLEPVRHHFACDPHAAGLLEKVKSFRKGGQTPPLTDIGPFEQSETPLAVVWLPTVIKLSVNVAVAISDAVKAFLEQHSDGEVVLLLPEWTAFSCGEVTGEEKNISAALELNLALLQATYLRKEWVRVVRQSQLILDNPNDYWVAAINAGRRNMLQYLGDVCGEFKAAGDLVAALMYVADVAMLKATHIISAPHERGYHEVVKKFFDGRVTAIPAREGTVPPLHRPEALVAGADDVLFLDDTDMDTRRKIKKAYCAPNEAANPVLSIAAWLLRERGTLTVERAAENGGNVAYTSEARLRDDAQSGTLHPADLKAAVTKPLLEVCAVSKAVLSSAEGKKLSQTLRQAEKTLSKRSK
In words: Trypanosoma cruzi tyrosyl tRNA synthetase (TcYRS) _High Tyrosine SOP. Further: in the data most compounds retested in dose-response had high values. It is filed as functional. The settings on record: 30 µM.

For test [8], the target named is T4, Tyrosyl-tRNA synthetase, putative (Trypanosoma cruzi (strain CL Brener)). As to the kind of experiment: Trypanosoma cruzi tyrosyl tRNA synthetase (TcYRS) SOP. It is filed as functional. The settings on record: 30 µM.
In test [9] the target is Chromo domain-containing protein 1 (Saccharomyces cerevisiae (strain ATCC 204508 / S288c) (Baker's yeast)) (UniProt P32657). As to the kind of experiment: ScCHD-1 Enzyme Inhibition Assay. Further: in the data most compounds retested in dose-response had high values. It is filed as functional. The settings on record: 30 µM.
Sequence of Chromo domain-containing protein 1 (Saccharomyces cerevisiae (strain ATCC 204508 / S288c) (Baker's yeast)) (P32657 whole entry, the tested form may be a part): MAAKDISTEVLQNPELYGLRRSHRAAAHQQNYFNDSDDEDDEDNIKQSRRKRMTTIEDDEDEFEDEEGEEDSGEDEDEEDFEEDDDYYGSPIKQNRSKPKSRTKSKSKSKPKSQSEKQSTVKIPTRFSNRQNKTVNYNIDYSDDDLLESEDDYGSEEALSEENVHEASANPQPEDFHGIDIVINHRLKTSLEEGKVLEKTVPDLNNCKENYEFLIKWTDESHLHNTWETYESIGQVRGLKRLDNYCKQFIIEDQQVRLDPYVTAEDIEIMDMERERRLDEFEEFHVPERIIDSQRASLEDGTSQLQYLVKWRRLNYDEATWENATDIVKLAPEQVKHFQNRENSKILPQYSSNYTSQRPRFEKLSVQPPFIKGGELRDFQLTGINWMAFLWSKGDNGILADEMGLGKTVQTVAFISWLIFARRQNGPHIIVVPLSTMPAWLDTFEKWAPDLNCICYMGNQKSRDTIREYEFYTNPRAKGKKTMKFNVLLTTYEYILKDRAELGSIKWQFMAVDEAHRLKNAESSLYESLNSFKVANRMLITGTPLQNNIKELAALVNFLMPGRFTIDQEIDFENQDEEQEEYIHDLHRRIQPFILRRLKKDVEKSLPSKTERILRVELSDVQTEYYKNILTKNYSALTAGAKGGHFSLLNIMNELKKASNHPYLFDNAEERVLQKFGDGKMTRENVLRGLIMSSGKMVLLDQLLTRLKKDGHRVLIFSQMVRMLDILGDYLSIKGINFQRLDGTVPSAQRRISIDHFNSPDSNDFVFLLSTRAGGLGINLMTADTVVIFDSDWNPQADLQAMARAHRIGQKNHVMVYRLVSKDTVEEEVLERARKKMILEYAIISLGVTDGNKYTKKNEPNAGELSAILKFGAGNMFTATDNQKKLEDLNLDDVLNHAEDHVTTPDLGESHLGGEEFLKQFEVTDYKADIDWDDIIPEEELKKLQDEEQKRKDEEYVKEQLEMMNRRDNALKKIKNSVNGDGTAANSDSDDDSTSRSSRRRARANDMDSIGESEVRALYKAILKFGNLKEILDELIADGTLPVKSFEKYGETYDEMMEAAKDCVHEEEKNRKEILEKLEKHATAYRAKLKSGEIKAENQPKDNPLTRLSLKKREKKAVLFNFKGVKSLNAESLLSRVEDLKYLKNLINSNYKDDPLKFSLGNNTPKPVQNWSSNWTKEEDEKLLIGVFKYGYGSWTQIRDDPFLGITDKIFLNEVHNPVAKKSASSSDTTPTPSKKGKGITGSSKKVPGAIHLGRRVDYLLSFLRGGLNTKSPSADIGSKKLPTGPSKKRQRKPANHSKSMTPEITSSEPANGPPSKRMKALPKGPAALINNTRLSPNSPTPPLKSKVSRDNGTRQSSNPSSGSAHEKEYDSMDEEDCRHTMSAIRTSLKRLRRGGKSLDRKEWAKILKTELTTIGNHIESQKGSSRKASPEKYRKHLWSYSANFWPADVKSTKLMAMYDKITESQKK

Sequence of Sialic acid-binding Ig-like lectin 9 (Homo sapiens) (Q9Y336 whole entry): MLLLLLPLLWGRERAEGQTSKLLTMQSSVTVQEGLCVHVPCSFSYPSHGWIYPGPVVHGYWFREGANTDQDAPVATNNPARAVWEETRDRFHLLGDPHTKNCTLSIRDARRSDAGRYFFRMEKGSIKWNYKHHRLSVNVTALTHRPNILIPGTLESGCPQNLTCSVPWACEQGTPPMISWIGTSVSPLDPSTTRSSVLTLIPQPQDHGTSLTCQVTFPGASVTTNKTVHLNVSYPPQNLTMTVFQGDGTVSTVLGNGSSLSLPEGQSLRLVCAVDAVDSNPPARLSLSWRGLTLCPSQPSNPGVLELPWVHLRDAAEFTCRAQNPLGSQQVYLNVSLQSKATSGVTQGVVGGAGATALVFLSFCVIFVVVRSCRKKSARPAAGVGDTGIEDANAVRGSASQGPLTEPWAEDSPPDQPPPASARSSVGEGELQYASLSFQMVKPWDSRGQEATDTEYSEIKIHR
Sequence of Protein translocase subunit SecA (Escherichia coli (strain K12)) (P10408 whole entry): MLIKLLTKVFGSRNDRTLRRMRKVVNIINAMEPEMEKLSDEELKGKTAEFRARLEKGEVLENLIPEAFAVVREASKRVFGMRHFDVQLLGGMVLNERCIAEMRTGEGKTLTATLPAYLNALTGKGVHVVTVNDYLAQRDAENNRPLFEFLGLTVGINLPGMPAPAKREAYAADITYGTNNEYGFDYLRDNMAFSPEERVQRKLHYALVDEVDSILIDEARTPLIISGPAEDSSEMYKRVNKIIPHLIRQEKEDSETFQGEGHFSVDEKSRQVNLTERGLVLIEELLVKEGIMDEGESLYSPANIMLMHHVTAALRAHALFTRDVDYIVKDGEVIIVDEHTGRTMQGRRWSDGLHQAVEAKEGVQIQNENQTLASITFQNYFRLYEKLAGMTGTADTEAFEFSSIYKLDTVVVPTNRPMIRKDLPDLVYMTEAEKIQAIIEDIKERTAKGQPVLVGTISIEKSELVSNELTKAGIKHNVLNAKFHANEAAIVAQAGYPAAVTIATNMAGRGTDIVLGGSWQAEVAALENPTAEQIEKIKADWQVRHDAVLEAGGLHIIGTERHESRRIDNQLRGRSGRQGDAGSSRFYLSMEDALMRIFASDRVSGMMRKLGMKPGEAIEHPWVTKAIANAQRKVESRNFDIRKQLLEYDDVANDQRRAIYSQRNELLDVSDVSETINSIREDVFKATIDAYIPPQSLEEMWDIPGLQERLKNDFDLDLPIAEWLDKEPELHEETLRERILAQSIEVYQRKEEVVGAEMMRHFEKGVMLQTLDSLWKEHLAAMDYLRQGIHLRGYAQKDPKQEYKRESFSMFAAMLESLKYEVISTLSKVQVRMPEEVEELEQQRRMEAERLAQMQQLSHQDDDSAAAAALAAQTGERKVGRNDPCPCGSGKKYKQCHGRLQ

As for `O=C(c1cnccn1)N1CCOC2(CCN(Cc3ccsc3)CC2)C1`, the Percent Effect in [1] was -1.55%; in test [2], 0%; in test [3] it was 2.03%; in test [4], 7.22%; with Trypanosoma cruzi it was 1.16%; in [5], -52.1%. Also, the Percent Effect in [6] was 0%; in the test listed under Homo sapiens, -18.7%; in test [7], 2.08%; in test [8], 2.5%; in test [9] it was -4.34%.
`O=C(c1cnccn1)N1CCN2C[C@H](OCc3ccccn3)C[C@H]2C1`: the Percent Effect in [1] is -0.668%; in test [2], 0%; in test [3], 2.67%; in test [4], 7.25%; with Trypanosoma cruzi, -3.09%; in test [5] it was 0.538%. Besides, the Percent Effect in test [6] was 13%; in the test listed under Homo sapiens, -9.74%; in test [7], 1.04%; in [8] it was -2.5%; in test [9] it was 3.56%.
`Cc1cccc(-c2[nH]ncc2CNCC2CCN(CC(C)O)CC2)c1` (stereo unspecified): the Percent Effect in test [1] was -3.75%; in test [2], 8.11%; in test [3], -18.5%; in [4], 11.6%; in the test on Trypanosoma cruzi, 1.42%; in test [5] it was 0.401%. Besides, the Percent Effect in test [6] was 3.96%; in the test filed under Homo sapiens, 3.31%; in test [7] it was 5.42%; in [8], 18.5%; in [9] it was -8.81%.
As for `CC(O)CN1CCN(C(=O)c2ccc(Cn3cccn3)cc2)CC1` (stereo unspecified), the Percent Effect is -4.02% in [1]; 18.9% in test [2]; -8.57% in [3]; 7.3% in [4]; 7.08% in the test on Trypanosoma cruzi; -9.22% in test [5]. The Percent Effect in test [6] is 6.67%; in the test filed under Homo sapiens it was 3.34%; in [7] it was 7.39%; in [8], 25.9%; in [9], -12.3%.
In the case of `Cn1ncc2c(NCCOc3ccc(F)cc3)nc(C3CCCC3)nc21`, the Percent Effect was -2.15% in test [1]; 5.48% in test [2]; 12.7% in [3]; 7.22% in test [4]; 9.79% in the test with Trypanosoma cruzi; 2.27% in [5]. Also, the Percent Effect in [6] was -0.355%; in the test filed under Homo sapiens, 49.2%; in test [7], 5.38%; in test [8], 10%; in test [9] it was -3.29%.
`CC(C)(C)NC(=O)CNC(=O)CCc1ccccc1Br`: the Percent Effect was -3.98% in [1]; 15.3% in test [2]; -5.91% in [3]; 3.62% in [4]; 4.37% with Trypanosoma cruzi; 23.4% in [5]. The Percent Effect in [6] is 21.8%; in the test filed under Homo sapiens, -3.55%; in [7], 6.32%; in test [8], 7.69%; in test [9], -2.98%.
With `CCC(C)N(C)CCNC(=O)NCc1cccc(-n2cncn2)c1` (stereo unspecified), the Percent Effect in [1] is -5.23%; in [2] it was 5.41%; in [3], -2.01%; in test [4], 27.3%; with Trypanosoma cruzi, 4.59%; in test [5] it was 0.248%. Besides, the Percent Effect in [6] is 9.87%; in the test filed under Homo sapiens, -1.6%; in test [7] it was 2.15%; in test [8], 6.17%; in test [9] it was -12.3%.
`Cc1ccccc1CSCCn1nc2ccccn2c1=O`: the Percent Effect in test [1] is -1.42%; in [2], 15.6%; in test [3], 7.92%; in test [4] it was -4.64%; with Trypanosoma cruzi, -2.06%; in test [5] it was 4%. Further, the Percent Effect in [6] was 10.9%; in the test filed under Homo sapiens it was 18.9%; in test [7], 4.76%; in test [8], 18.8%; in test [9], -32.9%.
Take `CC(CN1CCN(C)CC1)NC(=O)c1cc(Cl)c2c(c1)OCO2` (stereo unspecified): the Percent Effect is -11.8% in [1]; 1.39% in test [2]; 140% in test [3]; -0.639% in test [4]; 0.68% in the test with Trypanosoma cruzi; 1.77% in test [5]. For the same molecule, the Percent Effect in test [6] is 8.42%; in the test filed under Homo sapiens, -2.86%; in [7], 6.32%; in [8], 10.3%; in test [9] it was -2.31%.
As to `CC(C)CC(=O)N1CCN(C(=O)N(C)C)CC2(CC(=O)N(C)C2)C1` (stereo unspecified), the Percent Effect in [1] was -2.6%; in test [2], -27%; in [3] it was 0.411%; in test [4] it was -1.03%; with Trypanosoma cruzi, 6.25%; in [5] it was -2.5%. Further, the Percent Effect in test [6] was -1.61%; in the test listed under Homo sapiens it was -26.2%; in test [7], 2.97%; in [8], -3.66%; in test [9], -3.69%.
For `N#CCSCCCN1CCN(C(=O)c2ccc(Cl)cc2)CC1`, the Percent Effect is -6.76% in test [1]; -8.22% in [2]; 6.65% in test [3]; -5.18% in [4]; -3.37% with Trypanosoma cruzi; -25.9% in [5]. The Percent Effect in [6] was -2.83%; in the test listed under Homo sapiens, 4.5%; in test [7], -2.08%; in [8], -3.7%; in test [9], 7.74%.
